The text below walks through data of PMC6212790, “How bacterial xenogeneic silencer rok distinguishes foreign from self DNA in its resident genome”.

Whole data set: some 33,000 sequences, median “e-score” near -0.038, cut for the highest 2% near 0.33. The full list was thinned out, with the highest values kept by preference.

This assay deals with T1, GST-Rok-C97-191 (Bacillus subtilis subsp. subtilis str. …, UniProt O34857 97-191).
T1 sequence: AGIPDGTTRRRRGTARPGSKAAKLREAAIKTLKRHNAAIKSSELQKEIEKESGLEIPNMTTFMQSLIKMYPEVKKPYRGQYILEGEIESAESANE
The assay is described as follows: protein binding microarray; Rok is a gene silencer of Bacillus subtilis; high values mean tight binding. Conditions: protein: recombinant; tags: GST (pTH5325, pDEST15-Magic modified); dsDNA, one strand shown. The method, boiled down:
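Every oligonucleotide joins a 25-mer constant primer to a 35-mer variable part drawn from a de Bruijn sequence of order 10, so each non-palindromic 8-mer appears at least 32 times and each palindromic 8-mer 16 times. The preference for every 8-mer is reported as a unitless, rank-based enrichment score (E-score). This score spans 0.5 for the most favored 8-mer to −0.5 for the most disfavored.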
With CTTGAAGA, the binding signal was -0.0244 E-score.

As for TATACATA, the binding signal stood at 0.401 E-score.

ATTTTACG: the binding signal was 0.268 E-score. With TACCGGTA, the binding signal worked out at 0.355 E-score. For AATATTGA the value was 0.22 E-score; for ACAAACTG, 0.0787 E-score; for AGAAAATG, 0.187 E-score. Take CGTATATC: the binding signal was 0.316 E-score.

With AAATATTA, the binding signal is 0.355 E-score. The same measure for AACCAATT: 0.204 E-score.

Consider GTTAACGA, for which the binding signal was 0.0428 E-score.

Regarding CACAGAGG, the binding signal turned out to be -0.0801 E-score.

For the sequence AAATACAG, the binding signal came out at 0.123 E-score. For GAGGTATA the value was 0.243 E-score. The same measure for GAGATGAA: -0.0161 E-score. For AAAACTGG the value was 0.0097 E-score; for AAACTCTT, 0.063 E-score; for TAGATAGA, 0.345 E-score. On to ACATGCTA, for which the binding signal was determined as 0.33 E-score. Regarding AAACTATG, the binding signal was 0.229 E-score. Turning to GACTATCA, the binding signal was -0.147 E-score. For CAGATACA the value was 0.146 E-score.

Turning to AGAGTTTC, the binding signal stood at -0.0267 E-score. The same measure for ACTTGTTC: 0.195 E-score; for CTTCTATC: 0.241 E-score; for CCTAATTA: 0.28 E-score. As to AATTACAA, the binding signal was 0.251 E-score. The same measure for ACAACCAC: -0.126 E-score; for ATGACCTG: -0.0486 E-score; for ACGTACGG: 0.0152 E-score. On to CTTGTATA, for which the binding signal is 0.18 E-score. With AGTAATTA, the binding signal amounted to 0.376 E-score. Take ATAGCTAG: the binding signal worked out at 0.271 E-score. For AGAGAAAG the value was 0.159 E-score; for AACTCATA, 0.0551 E-score. For AAGGTAGC the value was 0.158 E-score; for GCATCCGC, -0.147 E-score; for CTTACTAC, 0.171 E-score. For AGCCATAA the value was 0.127 E-score; for ATATTAAA, 0.385 E-score. As to CCAGGCCG, the binding signal is -0.0324 E-score. For ATATCTTC the value was 0.344 E-score; for AATAGAAA, 0.388 E-score. The same measure for ATGTATTA: 0.301 E-score; for CATCATTC: 0.0109 E-score; for CACTACCC: -0.0292 E-score. Turning to ATGATCCA, the binding signal amounted to 0.0416 E-score. Consider CGAACTAC, for which the binding signal turned out to be 0.373 E-score. The same measure for TATAGTAA: 0.346 E-score. For AACTCTCT the value was 0.0603 E-score; for CTACTAAC, 0.223 E-score. With TATATATA, the binding signal amounted to 0.454 E-score. Consider ATTAGATC, for which the binding signal was 0.0978 E-score. For TATTTAGA the value was 0.0799 E-score; for ACGTGGCG, -0.166 E-score.

CATATGAA: the binding signal is -0.0194 E-score.

For the sequence GCGAATAC, the binding signal is 0.0221 E-score.

On to ACCCATGC, for which the binding signal came to -0.182 E-score. The same measure for TATGTACA: 0.345 E-score; for TGTAGAAA: 0.35 E-score; for AGCTACCA: 0.35 E-score. For ATTTTTCG the value was 0.181 E-score; for AACATCGA, 0.134 E-score. The same measure for TCTGGGAA: 0.0446 E-score. For the sequence AAGGAAGC, the binding signal is -0.125 E-score. Consider ATGTACCC, for which the binding signal was 0.0999 E-score. For CGTGTTAC, the binding signal came to 0.0253 E-score. In the case of GTAGTAAA, the binding signal is 0.338 E-score. For TAACAATA the value was 0.292 E-score; for GTGGTAAA, 0.21 E-score. Take TTATAAAA: the binding signal was 0.218 E-score.

For the sequence CCCACTAC, the binding signal came to 0.0131 E-score. For CCTACTAC the value was 0.343 E-score. With ACTAAAAA, the binding signal is 0.26 E-score.

On to CTACATAC, for which the binding signal amounted to 0.274 E-score. For ATAGTAGA the value was 0.355 E-score. For the sequence GGCAAGTA, the binding signal came to 0.0714 E-score. For CAGTAGTA the value was 0.362 E-score. The same measure for GAATCTCC: 0.0847 E-score; for AATCAGAC: -0.0483 E-score. The same measure for CAATTTTA: 0.234 E-score; for CTAGTAGC: 0.251 E-score; for ACGTAAGT: -0.0408 E-score.

In the case of TGAGAAAA, the binding signal turned out to be 0.154 E-score.

Regarding GGTCCGAC, the binding signal was determined as -0.143 E-score. The same measure for CCAGTTGA: -0.091 E-score; for GCTACTAA: 0.229 E-score. The same measure for TAGATCAA: 0.156 E-score.

For AAACAGTC, the binding signal turned out to be -0.0408 E-score. For TGGCGAAA, the binding signal was 0.0439 E-score. GTATAAAC: the binding signal was found to be 0.137 E-score. The same measure for TTTAGAAA: 0.175 E-score; for AAGTATAA: 0.187 E-score. For AAATGCTT the value was -0.000293 E-score.
